Among the data in PubChem BioAssay (EPA / NIEHS) are outcome and AC50 values, retold here.

Molecules are shown by their SMILES. Where “and” joins values, the source holds several entries; their conditions need not be identical. Equal entries are not always repeated. Inconclusive results are not listed. Calls of active or inactive are those of the source. Rule for the calls, unless noted: active = hit-call score of the fitted dose curve at least 0.9, where 1 is the maximum; inconclusive = response in the unintended direction; inactive = score below 0.9.

Assay [1] deals with Nucleoli Translocation, AR (gene 367) (UniProt P10275). The assay is described as follows: UPITT_HCI_U2OS_AR_TIF2_Nucleoli_Antagonist: University of Pittsburgh U2OS Androgen Receptor-Transcriptional Intermediary Factor 2 (AR-TIF2) Antagonism High Content Imaging Assay for Nucleoli Translocation (AID 2283997). Summed up:
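U2OS cells expressing RFP-tagged human AR and GFP-tagged TIF2 were imaged by high-content fluorescence microscopy for red AR signal in the nucleolar region. Compounds were screened at 20 uM final (0.2% DMSO), with activity fitted relative to DHT as baseline.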

The target in assay [2] is Ratio of Nucleoli Translocation and Cytoplasm, AR (gene 367) (UniProt P10275). As to the kind of experiment: UPITT_HCI_U2OS_AR_TIF2_Nucleoli_Cytoplasm_Ratio_Antagonist: University of Pittsburgh U2OS Androgen Receptor-Transcriptional Intermediary Factor 2 (AR-TIF2) Antagonism High Content Imaging Assay for Ratio of Nucleoli Translocation and Cytoplasm (AID 2283999).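 Note: antagonists lower the DHT-driven ratio of nucleolar to cytoplasmic red signal.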 The essentials:
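U2OS cells expressing RFP-tagged human AR and GFP-tagged TIF2; compounds tested at 20 uM final (0.2% DMSO) in primary screen, 0.195–50 uM (0.5% DMSO) for concentration response. Readout: nucleolar-to-cytoplasmic red fluorescence ratio by high-content imaging, fitted relative to DHT.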

The target is the same in assay [3]. The assay is described as follows: UPITT_HCI_U2OS_AR_TIF2_Nucleoli_Cytoplasm_Ratio_Agonist: University of Pittsburgh U2OS Androgen Receptor-Transcriptional Intermediary Factor 2 (AR-TIF2) Agonism High Content Imaging Assay for Ratio of Nucleoli Translocation and Cytoplasm (AID 2284000).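 Note: hits raise the red nucleolar to cytoplasm ratio above vehicle.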 Summed up: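 U2OS cells expressing RFP-tagged human AR and GFP-tagged TIF2 were imaged by high-content fluorescence microscopy. The endpoint is the ratio of nucleolar to cytoplasmic red fluorescence, fitted for gain of signal relative to DMSO. Concentration-response spanned 0.195 to 50 uM final (0.5% DMSO).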

A short description of assay [4]: CCTE_Simmons_MITO_basal_resp_rate: CCTE's HepG2 Seahorse XF Respirometric Screening Assay at Basal Respiratory State, Simmons Lab (AID 2284001; active = hit-call score of the fitted dose curve at least 0.9, where 1 is the maximum; inactive = score below 0.9). Conditions: actives raise or lower the signal. The essentials: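 HepG2 cells were given test chemicals at 7 concentrations, 125 nM to 100 uM final, and oxygen consumption rate was read every 6 min (3 min mix, 3 min measure) over 72 min. Basal-phase OCR was fitted bidirectionally against DMSO.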

The nature of assay [5]: CCTE_Simmons_MITO_max_resp_rate: CCTE's HepG2 Seahorse XF Respirometric Screening Assay at Maximal Respiratory State [uncoupled], Simmons Lab (AID 2284002; active = hit-call score of the fitted dose curve at least 0.9, where 1 is the maximum; inactive = score below 0.9). Conditions: actives raise or lower the signal. Summed up: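 Read-out is oxygen consumption rate at maximal respiration, taken after FCCP uncoupling of compound-treated HepG2 cells. Seven final concentrations from 125 nM to 100 uM were tested, each in three biological replicates.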

Assay [6] can be described thus: CCTE_Simmons_MITO_inhib_resp_rate: CCTE's HepG2 Seahorse XF Respirometric Screening Assay at Inhibited Respiratory State [full ETC block], Simmons Lab (AID 2284006; active = hit-call score of the fitted dose curve at least 0.9, where 1 is the maximum; inactive = score below 0.9). The settings on record: actives raise or lower the signal. The essentials: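 HepG2 cells on Seahorse XF96; oxygen consumption measured after test compound, then FCCP, then rotenone/antimycin A injections over 72 min. Test chemicals at 7 concentrations, 125 nM–100 uM final. OCR fitted bidirectionally versus DMSO.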

Assay [7] is described as follows: CCTE_Harrill_HTTr_Viability_MCF7: CCTE's 6-hour Cell Viability Assessment for the High-Throughput Transcriptomics (HTTr) Platform, in MCF-7 cells cultured in DMEM + 10% fetal bovine serum, Harrill Lab (AID 2284010; active = hit-call score of the fitted dose curve at least 0.9, where 1 is the maximum; inactive = score below 0.9). The essentials: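 Membrane integrity was scored by high-content imaging of propidium iodide dye exclusion after a 6 h exposure across an eight-point dilution series. Data were fitted bidirectionally relative to DMSO as negative control and baseline.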

The nature of assay [8]: CCTE_Harrill_HTTr_CellCount_MCF7: CCTE's Cell Proliferation Assessment for the High-Throughput Transcriptomics (HTTr) Platform, Harrill Lab (AID 2284012).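 Note: cells exposed to compound for six hours; intended direction is loss of nuclei count meaning fewer cells.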 The essentials:
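MCF-7 cells were exposed for 6 h to an eight-point dilution series; Hoechst-labeled nuclei were counted by high content imaging. Curves were fitted bidirectionally against DMSO as negative control and baseline, with signal loss indicating reduced cell count.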

The next assay deals with DIO1 (gene 1733). The assay is described as follows: CCTE_GLTED_hDIO1: CCTE's human Deiodinase 1 (DIO1) Inhibition Assay, Great Lakes Toxicology and Ecology Division (GLTED) Lab (AID 2283987).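 Note: isolated human DIO1 enzyme in a cell-free setup rather than cells; enzyme activity read as free iodide liberated from substrate via Sandell-Kolthoff colorimetry.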 Summed up:
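Inhibition of human deiodinase 1 is scored as reduced iodide liberation after a 3 h enzyme–chemical incubation, detected colorimetrically by the Sandell-Kolthoff reaction against DMSO controls.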

The nature of assay [9]: CCTE_Shafer_MEA_acute_spike_number: CCTE's Neural Acute Assay for Total Number of Spikes, Shafer Lab (AID 2284008; active = hit-call score of the fitted dose curve at least 0.9, where 1 is the maximum; inactive = score below 0.9;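 for AC50: curve fitted for decrease in spike count so AC50 reflects inhibitors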). The essentials: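 Read-out is the total spike count over 40 min, expressed as percent change from each well's own pre-treatment baseline and fitted in the loss direction against DMSO. Rat cortical neurons were exposed at 0.03-40 uM on DIV 13 or 15.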
Assay [10] is described as follows: CCTE_Shafer_MEA_acute_firing_rate_mean: CCTE's Neural Acute Assay for Mean Firing Rate, Shafer Lab (AID 2284009; active = hit-call score of the fitted dose curve at least 0.9, where 1 is the maximum; inactive = score below 0.9;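 note: analyzed for loss of signal so actives lower firing rate relative to DMSO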). The essentials: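 Read-out: well-mean spike rate (spikes/recording length/electrodes), % change from 40 min pre-dose baseline to 40 min with compound. Rat cortical cultures, DIV 13 or 15, 37 C; 0.03-40 uM; DMSO as negative control.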
The nature of assay [11]: CCTE_Harrill_HTTr_Apoptosis_MCF7: CCTE's 6-hour Apoptosis Assessment for the High-Throughput Transcriptomics (HTTr) Platform, in MCF-7 cells cultured in DMEM + 10% fetal bovine serum, Harrill Lab (AID 2284011; active = hit-call score of the fitted dose curve at least 0.9, where 1 is the maximum; inactive = score below 0.9). The essentials:
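MCF-7 (DMEM + 10% FBS), 384-well; 8-pt dilution series, 6 h chemical exposure; caspase-3/7 activation via CellEvent Caspase 3/7 Green, HCI; bidirectional fit vs DMSO.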

In assay [12] the target is Nucleoli Translocation, AR (gene 367) (UniProt P10275). As to the kind of experiment: UPITT_HCI_U2OS_AR_TIF2_Nucleoli_Agonist: University of Pittsburgh U2OS Androgen Receptor-Transcriptional Intermediary Factor 2 (AR-TIF2) Agonism High Content Imaging Assay for Nucleoli Translocation (AID 2283998). Summed up: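 Readout is red (AR-RFP) fluorescence localized to nucleoli, measured by high-content imaging and analysed for increase relative to DMSO. Compound series spanned 0.195 to 50 uM final in 0.5% DMSO.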
Nucleoli Translocation, AR (gene 367), sequence (P10275 whole entry, looked up): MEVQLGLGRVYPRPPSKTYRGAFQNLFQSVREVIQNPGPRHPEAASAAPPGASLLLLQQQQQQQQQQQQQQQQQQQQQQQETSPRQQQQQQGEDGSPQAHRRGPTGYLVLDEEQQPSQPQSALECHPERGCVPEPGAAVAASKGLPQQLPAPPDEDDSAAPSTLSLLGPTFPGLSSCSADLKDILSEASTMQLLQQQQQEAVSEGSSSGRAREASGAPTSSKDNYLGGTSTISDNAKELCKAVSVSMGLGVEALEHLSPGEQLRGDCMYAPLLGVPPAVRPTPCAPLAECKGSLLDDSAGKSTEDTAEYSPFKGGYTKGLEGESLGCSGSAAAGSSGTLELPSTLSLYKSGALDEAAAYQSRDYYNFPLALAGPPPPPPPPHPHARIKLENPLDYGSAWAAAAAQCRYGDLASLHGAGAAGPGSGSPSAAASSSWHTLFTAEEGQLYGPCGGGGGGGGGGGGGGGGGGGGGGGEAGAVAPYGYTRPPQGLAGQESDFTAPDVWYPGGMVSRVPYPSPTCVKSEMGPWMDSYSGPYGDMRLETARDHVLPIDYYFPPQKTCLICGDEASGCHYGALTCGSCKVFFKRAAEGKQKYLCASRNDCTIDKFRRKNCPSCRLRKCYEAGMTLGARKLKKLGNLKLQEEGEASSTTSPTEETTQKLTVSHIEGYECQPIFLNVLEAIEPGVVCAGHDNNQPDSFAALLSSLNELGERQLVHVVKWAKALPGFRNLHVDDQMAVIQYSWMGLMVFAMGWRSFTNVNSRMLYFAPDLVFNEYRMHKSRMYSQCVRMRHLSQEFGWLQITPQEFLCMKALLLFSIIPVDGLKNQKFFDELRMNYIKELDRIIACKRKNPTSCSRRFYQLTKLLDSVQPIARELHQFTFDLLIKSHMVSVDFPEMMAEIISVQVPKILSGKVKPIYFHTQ

Ratio of Nucleoli Translocation and Cytoplasm, AR (gene 367), sequence (P10275 whole entry, looked up): as above

In general, AC50 refers to the concentration giving half of the maximal activity seen. `O=[N+]([O-])c1ccc(O)c([N+](=O)[O-])c1`: the molecule was called inactive in assay [1], in assay [2], in [3], in assay [5], in [6] and in assay [7]. In assay [8], the molecule was classed as inactive. The concentration at half-maximal activity (AC50) in assay [4] was 13 µM (active) and 10.3 µM (active).
Regarding `O=C(O)C(F)(F)C(F)(F)C(F)(F)C(F)(F)C(F)(F)C(F)(F)C(F)(F)C(F)(F)C(F)(F)C(F)(F)F`, in the assay on DIO1 (gene 1733), the AC50 is 157 µM (active) and 18 µM (active). The outcome in [4], in [5], in [6], in assay [9], in assay [10] and in assay [7] was inactive. Also, in [8], the molecule was called inactive.
For `O=C(Nc1ccc2[nH]ccc2c1)c1cc2cc(F)ccc2n1Cc1cccc(F)c1`, the call in assay [4], in assay [5], in assay [6], in [7] and in assay [11] was inactive. The AC50 in [9] and in [10] was 1.43 µM (active) throughout.
`COP(=S)(OC)Oc1ccc(Sc2ccc(OP(=S)(OC)OC)cc2)cc1`: in the assay on DIO1 (gene 1733), the concentration at half-maximal activity (AC50) was 1.19 µM (active). Further, the molecule was classed as inactive in [1], in [12], in assay [2], in assay [3] and in assay [7].
For the molecule `CC(C)(c1ccc(OCC2CO2)cc1)c1ccc(OCC2CO2)cc1` (stereo not drawn), the AC50 in the assay with DIO1 (gene 1733) was 1.37 µM (active); in assay [1] it was 50 µM (active); in assay [2], 38.1 µM (active). The molecule was classed as inactive in assay [12], in [3], in assay [7] and in [11].
Turning to `O=c1[nH]c(=O)[nH]c(=O)[nH]1`, the molecule was called inactive in [1], in assay [12], in assay [2], in [7] and in [8].
On to `CN(CCCC(=O)c1cccnc1)N=O`, for which the outcome in assay [1], in assay [12], in assay [2], in assay [3] and in assay [7] was inactive.
Turning to `CC(=O)[O][Hg][c]1ccccc1`, the AC50 is 0.29 µM (active) in assay [1]; 0.424 µM (active) in assay [2]; 13.1 µM (active) in assay [4]; 13.1 µM (active) in assay [5]; 53.5 µM (active) in assay [7]; 50 µM (active) in assay [8]. The call in assay [12], in assay [3], in [6], in assay [9], in assay [10] and in [11] was inactive.
For `Cc1ccc2ccccc2c1C`, the call in assay [1], in assay [12], in assay [2], in assay [3], in assay [7] and in [11] was inactive.
In the case of `CCC1(c2ccc(N)cc2)CCC(=O)NC1=O` (stereo not drawn), the outcome in assay [1], in assay [2], in assay [7], in [11] and in assay [8] was inactive.
With `COP(=O)(OC)O/C(=C\Cl)c1cc(Cl)c(Cl)cc1Cl`, the AC50 is 48.7 µM (active) with DIO1 (gene 1733), 50 µM (active) in assay [1] and 50 µM (active) in [3]. In addition, the outcome in assay [12], in assay [2], in assay [7] and in assay [11] was inactive.
For `CC(=O)c1cc(C(C)(C)C)cc2c1CCC2(C)C`, the result in assay [7] and in assay [11] was inactive.
Consider `COP(=S)(OC)Oc1cc(Cl)c(Br)cc1Cl`, for which the outcome in [7] and in assay [11] was inactive.
Regarding `O=C1CCCN1`, the outcome in [7] and in assay [11] was inactive.
For the molecule `CCNc1nc(NC(C)(C)C)nc(SC)n1`, the result in assay [7] was inactive.
